# High-throughput results deposited in PubChem by National Center for Advancing Translational Sciences (NCATS).
# In the library only some 9.2% were active in any assay of this set; here they are far more common.
# ELG1 repair inh: qHTS screen for small molecules that inhibit ELG1-dependent DNA repair in human embryonic kidney (HEK293T) cells expressing luciferase-tagged ELG1 | AID 504467, 2011 | HEK293T ELG1-luciferase reporter, luminescence, 16 h; DNA damage induced by 5-fluorouridine | Potency, µM (highest dose often 46.1 µM), without a hit: at the highest dose activity change, negative = inhibition, most hits filed as inhibitors | 330,000 tested, 2.3% active; also: % is scaled to controls: 0 for no effect and ±100 for the full control effect; nearly all actives have a fitted effect of over 55% in size
#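 Cells (2,000 per well) received 5-fluorouridine plus test compound or DMSO and were incubated 16 hr at 37 °C, 5% CO2. Luciferase activity was read by luminescence 30 min after ONE-Glo addition; signal suppression marked inhibition of damage-induced ELG1 function.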
# SMN2 splice up: qHTS Assay for Enhancers of SMN2 Splice Variant Expression. HEK293 SMN2-luciferase splicing reporter, luminescence, 30-36 h. Potency, µM (series often up to 46.1 µM), inactives show top-dose activity change, positive = activation, most hits filed as activators. 210,000 tested, 2.8% active; also: % of control where 0% means no effect; nearly all actives have a fitted effect of over 55% in size
#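 HEK293 cells carry an SMN2 minigene-luciferase reporter in which exon 7 inclusion puts luciferase in frame. Cells were seeded at 2000 cells/well, attached for 10-12 hours, then exposed to compounds for 30-36 hours at 37C before ONE-Glo luminescence.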
# NPC1 promoter act: qHTS Assay for NPC1 Promoter Activators; Huh7 NPC1 promoter luciferase reporter, 24 h; Potency, µM (series often up to 9.22 µM), without a hit: top-dose activation, most hits filed as activators; 320,000 tested, 2.4% active; also: % of control where 0% means no effect; nearly all actives have a fitted effect of over 60% in size
#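 Cells: Huh7 expressing luciferase under the NPC1 promoter, 1500/well. Seeded 2 h, compound added, incubated 24 h at 37 °C. Luciferase reagent, 10 min ambient, then luminescence.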
# FLuc counter: qHTS profiling assay for firefly luciferase inhibitor/activator using purifed enzyme and Km concentrations of substrates (counterscreen for miR-21 project); Luciferin 4-monooxygenase (Photinus pyralis), P08659; purified FLuc, Km substrates, luminescence inhibition; Potency, µM (doses to about 57.5 µM), for inactives: at the highest dose activity change, negative = inhibition, usual class: inhibitors; 360,000 tested, 6.9% active; AID 588342, 2011;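 also: plate controls were vehicle for no effect and reference inhibitor for full effect; nearly all actives have a fitted effect of over 55% in size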
# Target sequence (P08659 whole entry, looked up): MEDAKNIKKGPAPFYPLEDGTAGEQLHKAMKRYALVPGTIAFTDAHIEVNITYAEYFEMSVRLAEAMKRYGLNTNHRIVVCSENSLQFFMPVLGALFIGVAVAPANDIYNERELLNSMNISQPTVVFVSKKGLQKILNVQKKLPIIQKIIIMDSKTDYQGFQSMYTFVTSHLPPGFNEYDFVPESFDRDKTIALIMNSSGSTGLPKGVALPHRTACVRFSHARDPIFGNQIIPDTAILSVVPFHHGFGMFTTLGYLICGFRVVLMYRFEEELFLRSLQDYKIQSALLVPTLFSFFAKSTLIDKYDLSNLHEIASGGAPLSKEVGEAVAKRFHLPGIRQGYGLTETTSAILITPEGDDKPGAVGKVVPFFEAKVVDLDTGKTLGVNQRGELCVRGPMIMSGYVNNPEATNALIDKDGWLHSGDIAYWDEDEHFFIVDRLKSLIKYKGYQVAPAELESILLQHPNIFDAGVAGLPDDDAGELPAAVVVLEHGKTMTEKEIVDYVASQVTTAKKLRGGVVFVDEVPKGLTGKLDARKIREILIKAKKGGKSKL
#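 Purified P. pyralis luciferase (10nM final) with 10uM D-luciferin and 10uM ATP (Km levels) in 50mM Tris acetate pH 7.5, 10mM Mg acetate, 0.01% Tween-20, 0.05% BSA; qHTS 6-point titration, ~60 µM downward; luminescence read.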
# Rab9 promoter act: qHTS Assay for Rab9 Promoter Activators; Potency, µM (top dose mostly 9.22 µM), for inactives: top-dose activation, negative = inhibition, actives largely listed as activators; Huh7 Rab9 promoter-luciferase reporter, luminescence, 24 h; 320,000 tested, 2.8% active; also: % of control where 0% means no effect; nearly all actives have a fitted effect of over 60% in size
#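 Rab9 promoter-driven luciferase in stably transfected Huh7 cells; 1500 cells/well rested 2 h, exposed to compound in DMSO for 24 h at 37 °C, 5% CO2. Luminescence read 10 min after adding luciferase reagent at ambient temperature.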
# ELG1 genotoxic: qHTS screen for small molecules that induce genotoxicity in human embryonic kidney (HEK293T) cells expressing luciferase-tagged ELG1; 330,000 tested, 1.3% active; HEK293T ELG1-luciferase reporter, luminescence, 16 h; Potency, µM (top dose mostly 46 µM), for inactives: top-dose activity change, positive = activation, actives largely listed as activators; also: % of control where 0% means no effect; nearly all actives have a fitted effect of over 60% in size
#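 Luminescence read-out: rising ELG1-luciferase signal, reflecting elevated ELG1 protein under genetic stress, flags genotoxic compounds. Cells were treated for 16 hr at 37 °C before ONE-Glo detection.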
# * hit, by the source's call; ? = inconclusive; . = no result shown; [ ] = dose if it differs, or a comment. Calls follow the shape of the dose curve; as a rule, active = well fitted curve in the direction sought with a large enough effect; inconclusive = small, poorly fitted or top-dose-only effect, or another doubt; inactive = no such curve, though single readings can be large; an effect the other way counts as inactive or inconclusive. Potency is read from the fitted curve at half-maximal effect.
SMILES,ELG1 repair inh,SMN2 splice up,NPC1 promoter act,FLuc counter,Rab9 promoter act,ELG1 genotoxic
Cc1nnc(N2CCN(c3cccc(Cl)c3)CC2)c2c1nnn2Cc1ccc(F)cc1,.,-4.8%,.,-1.1%,.,.
CSCCC(NS(=O)(=O)c1cccc(C(F)(F)F)c1)C(=O)N(C)CCOc1ccc(Cl)cc1 (stereo not given),?,.,-2.2%,3.3%,-5.2%,-7.3%
CC(=O)c1ccc(S(=O)(=O)N2CCN(C(=O)CCC3CCCC3)CC2)cc1,-2.4%,.,2.8%,-1.3%,3.7%,1.9%
Cc1nc(C#N)c(N/N=C/c2cccc(Cl)c2)o1,?,11.2µM*,?,4.78µM*,?,?
CC(C)(C)C1CCc2c(C(=O)NNC(=O)/C=C/C(=O)O)csc2C1 (stereo not given),2.1%,4.3%,-0.8%,23.9µM*,6.0%,-0.9%
CCN(CC)c1ccc(/C=N/NC(=O)c2ccccn2)cc1,?,.,0.447µM*,2.39µM*,0.708µM*,?
Cc1cc(N)n(-c2ccc3ccccc3c2)n1,?,?,24.6%,16.9µM*,?,?
COCCNc1nc(-c2ccc(OC)cc2)c(-c2ccc(OC)cc2)s1,20.6µM*,8.3%,-7.7%,-2.3%,0.7%,-2.8%
CCOc1ccc(NC(=O)c2ccc(F)c(S(=O)(=O)N3CCN(c4ccccn4)CC3)c2)cc1,9.2µM*,-53.0%,-9.4%,-12.4%,-14.7%,-0.5%
Cc1nc2ccc(NC(=O)c3ccc(=O)[nH]c3)cc2s1,?,.,-0.6%,-6.2%,-0.6%,12.3%
CCN(CC(=O)NCc1ccc(Cl)cc1)C(=O)c1cccc(S(=O)(=O)Nc2ccc(OC)cc2)c1,-11.6%,.,0.0%,3.0%,-2.2%,-3.9%
Nc1c(C(=O)CSc2nnc(-c3ccccc3)o2)c(=O)[nH]c(=O)n1C1CC1,?,.,-3.4%,-1.2%,-4.4%,?
Cc1cccc(CCNC(=O)C2CCN(S(=O)(=O)N3CCOCC3)CC2)c1,-12.3%,.,1.1%,0.6%,-0.7%,1.7%
COc1ccc(-c2nc(CS(=O)CC(=O)NCc3ccc4c(c3)OCO4)c(C)o2)cc1OC (stereo not given),14.6µM*,.,1.5%,-7.4%,3.5%,-4.9%
COc1ccc(/C(C)=N/Nc2nccnc2Cl)cc1,?,.,?,7.57µM*,1.78µM*,?
Cc1cccc(OCCCC(=O)Nc2ccc(Br)cc2)c1,-13.4%,14.1%,1.9%,-1.5%,-4.8%,1.2%
O=C(/C=C/c1ccc(O)c(O)c1)NC(=O)c1ccccc1O,?,31.6µM*,?,9.53µM*,11.2%,?
Cc1csc(NC(=O)c2ccccc2)n1,?,.,3.98µM*,9.53µM*,3.55µM*,?
Cc1nn(-c2ccccc2Cl)c(Cl)c1/C=N/Nc1nc2ccccc2s1,?,-90.4%,-19.7%,0.169µM*,-31.0%,22.5%
C/C(=N\Nc1nccnc1Cl)c1ccc(Br)cc1,28.4%,.,?,?,16.6%,6.7%
CCn1c(SCC(=O)c2cc(C)n(-c3ccc(C(=O)OC)cc3)c2C)nnc1-c1cccnc1,?,-6.8%,-1.5%,15.1µM*,-3.5%,-16.8%
CC(C)N(Cc1nccn1C)C(=O)c1ccc2oc(Cc3ccccc3)nc2c1,22.7%,.,-0.2%,-3.9%,-2.5%,-0.9%
Cc1cc(/C=N/NC(=O)c2ccc(O)cc2)c(C)n1CC(C)C,?,.,22.9%,6.01µM*,?,?
Cc1ccc(-c2cc3c(nn2)-c2ccccc2C3=O)cc1,?,.,?,0.0757µM*,?,?
CCOC(=O)N/N=C/C(Cl)=C/c1ccccc1,?,?,?,16.9µM*,?,?
O=C1CCCN1CCC(=O)N1CCCC(CO)(Cc2ccccc2)C1 (stereo not given),?,.,?,16.9µM*,3.55µM*,7.7%[9.26 µM]
